# From PubChem BioAssay AID463115 (University of Pittsburgh Molecular Library Screening Center, 2010)
# Screen size: about 220,000 compounds; about 130 (0.059%) were called active. Rule as the data show it: active = inhibition above about 25%; inactive = the rest. Only a selection was taken, and actives are over-represented in it overall.
# Target: Furin (Homo sapiens) (UniProt P09958)
# Assay: human furin inhibitors, primary screen, biochemical, fluorescence intensity (AID 463115)
# Conditions: purified furin, fluorogenic substrate cleavage, stronger effect = higher value; at 30 µM unless noted
# Chain of Furin (Homo sapiens) (P09958 108-714 limits assumed): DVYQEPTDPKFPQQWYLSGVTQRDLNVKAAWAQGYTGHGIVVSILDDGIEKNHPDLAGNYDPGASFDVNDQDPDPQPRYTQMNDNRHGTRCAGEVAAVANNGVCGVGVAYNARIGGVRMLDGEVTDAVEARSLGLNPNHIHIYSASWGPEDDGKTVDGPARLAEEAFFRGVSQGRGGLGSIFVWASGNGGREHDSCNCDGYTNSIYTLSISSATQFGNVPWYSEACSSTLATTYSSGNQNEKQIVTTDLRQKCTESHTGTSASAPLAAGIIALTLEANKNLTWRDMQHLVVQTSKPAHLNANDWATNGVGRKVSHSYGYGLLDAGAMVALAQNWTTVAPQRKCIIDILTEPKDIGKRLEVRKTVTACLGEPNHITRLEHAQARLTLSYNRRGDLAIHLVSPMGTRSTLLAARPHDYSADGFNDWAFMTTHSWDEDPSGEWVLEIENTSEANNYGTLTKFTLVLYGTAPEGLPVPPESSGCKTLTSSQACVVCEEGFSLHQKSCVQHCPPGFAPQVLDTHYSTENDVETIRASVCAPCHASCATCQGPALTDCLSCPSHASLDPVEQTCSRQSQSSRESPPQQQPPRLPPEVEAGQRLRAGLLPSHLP
row,SMILES,inhibition
1,Cc1cc(Nc2ccc(N3CCOCC3)cc2)c2cccc(C)c2n1,3.96% (inactive)
2,CC(C)(C)c1nc2ccccc2c(=O)n1N1C(=O)c2ccccc2C1=O,-15.6% [at 20 µM] (inactive)
3,CNC(=O)c1[nH]cnc1C(=O)N[C@@H](CC(C)C)C(=O)OCc1ccccc1,-29.8% (inactive)
4,CCC(CC)c1nnc(NC(=O)c2nn(C)c(=O)c3ccccc23)s1,-10.6% (inactive)
5,O=C(NC1CCN(Cc2ccccc2)CC1)c1c(F)cccc1F,-12.2% (inactive)
6,NC(N)=NCCCc1cn(CC(=O)N2CCNCC2)nn1,-18.6% (inactive)
7,COc1cccc(OCc2cc(/C=N/NC(=O)c3nc(Cl)c(Cl)c(N)c3Cl)ccc2OC)c1,-20.2% [at 20 µM] (inactive)
8,CC1=NN(C(=O)Cc2ccc(C)cc2)C(O)(c2cccnc2)C1 (centres undefined),-14% [at 20 µM] (inactive)
9,CCC(=O)N(Cc1cc2ccccc2[nH]c1=O)c1ccc(OC)cc1,-11.6% (inactive)
10,O=C(C1=C[C@H](c2coc3ccccc3c2=O)C[C@H](OCc2ccc(CO)cc2)O1)N1CCN(Cc2ccccc2)CC1,-22.1% (inactive)
11,CC(C)NC(=O)C(=O)N/N=C/c1ccco1,-9.76% [at 20 µM] (inactive)
12,CN(C)c1ccc(/C=N/NC(=O)C(O)c2ccc(Br)cc2)cc1 (centres undefined),-19% (inactive)
13,COc1ccc(CCNC(=O)C(=O)NCc2ccccc2C)cc1OC,-21% (inactive)
14,COc1ccc2c(CC(=O)OCC(=O)Nc3ccccc3[N+](=O)[O-])coc2c1,-10.8% (inactive)
15,CC(=O)C1=C(C)NC(=O)NC1c1cc(Br)ccc1OCC#N (centres undefined),-17.2% [at 20 µM] (inactive)
16,C=CCOC(=O)C1=C(C)NC(C)=C(C(=O)OCC=C)C1c1cccs1,-8.1% [at 20 µM] (inactive)
17,CCOC(=O)/C(=C\c1ccc([N+](=O)[O-])cc1)C(=O)c1cc(C(C)=O)c(Nc2ccccc2)s1,-2.4% (inactive)
18,Cc1cc(OC(=O)c2ccccc2Cl)ccc1N1C(=O)CCC1=O,-16% (inactive)
19,C=CC(COCc1ccccc1)N(Cc1ccccc1)S(=O)(=O)c1ccccc1Br (centres undefined),-14.6% (inactive)
20,C=C(C)Cn1c(C)cc(C)c(S(=O)(=O)c2ccccc2C)c1=O,5.86% [at 20 µM] (inactive)

row,SMILES,inhibition
1,Cc1ccc(N(C(=O)Cc2cccs2)C2C=CS(=O)(=O)C2)cc1Cl (centres undefined),-2.17% (inactive)
2,CCC(=O)NC(Nc1nc2ccc(C)cc2s1)(C(=O)OC)C(F)(F)F (centres undefined),-11.3% [at 20 µM] (inactive)
3,CSc1ccc(C#N)cc1NC(=O)c1ccc(Cl)cc1,-25.3% [at 20 µM] (inactive)
4,COc1cc(/C=N\NC(=O)c2nonc2N)c(OC)cc1Br,-19.8% (inactive)
5,Cc1cc(C(=O)N2CCC(C(=O)O)CC2)c(C(F)(F)F)o1,-9.96% (inactive)
6,C/C=C/C(=O)Nc1ccc(N2CCN(c3ccc(C(F)(F)F)cn3)CC2)nc1,-27.8% (inactive)
7,C=CCC(CC=C)(C(N)=O)c1ccccc1,-29.7% (inactive)
8,CC(NC(=O)Nc1ccccc1)C(c1cccs1)N1CCN(c2ccccc2)CC1 (centres undefined),-13.8% (inactive)
9,COCCNc1nc2nonc2nc1N1CCCC1c1nccs1 (centres undefined),-8.2% (inactive)
10,COc1ccc(NS(=O)(=O)c2ccc(Oc3c(C#N)cccc3C#N)cc2)cc1,-15.9% (inactive)
11,CC1=C(C)C(=O)OC(C(C)C2CCC3C4CC=C5CC(OC6OC(COC7OC(CO)C(O)C(O)C7O)C(O)C(O)C6O)CC(O)C5(C)C4CCC23C)C1 (centres undefined),-28.1% (inactive)
12,CCCNS(=O)(=O)c1ccc(CCC(=O)N2CCCC2)cc1,-15.5% (inactive)
13,Fc1ccccc1OCCCCn1cncn1,-28.7% [at 20 µM] (inactive)
14,Clc1ccc(C[n+]2cc(-c3ccccc3)n3c2CCC3)cc1,-20.2% (inactive)
15,COC(=O)CCc1sc(Nc2ccc(Br)cc2)nc1-c1ccc(OC)cc1,-10.8% (inactive)
16,Cc1ccc(-n2nc3cc(C)c(NC(=O)c4cccnc4)cc3n2)cc1,34.8% [at 20 µM] (active)
17,Cc1ccc(N(Cc2cc3ccccc3[nH]c2=O)C(=O)c2cccs2)cc1,-16% (inactive)
18,CNC(=S)N/N=C/c1cn(Cc2ccc(C)cc2)c2ccccc12,-4.13% (inactive)
19,COc1cccc(/C=N/NC(=O)CNC(=O)c2ccc(S(=O)(=O)N3CCOCC3)cc2)c1OC,-9.37% (inactive)
20,CN(C)/N=C/c1cn(-c2ccccc2)nc1-c1cccnc1,1.34% (inactive)

row,SMILES,inhibition
1,CCCC(=O)NC(C)C(c1cccs1)N1CCN(c2ccccc2)CC1 (centres undefined),25.4% [at 20 µM] (active)
2,Cc1ccc(NC(=O)C(=O)NCc2ccco2)c(C)c1,-25.7% (inactive)
3,CC1(C)CC(=O)C(CC(=O)N2CCC(Cc3ccccc3)CC2)C(=O)C1,-13% (inactive)
4,CCCCc1ccc(NC(=S)N2CCCC(CO)C2)cc1 (centres undefined),-6.03% (inactive)
5,O=C(O)/C(=C/c1cccnc1)NC(=O)c1ccccc1,-17.1% (inactive)
6,O=C1CC(Cc2ccc(Cl)cc2)C(=O)N1c1cc(Cl)ccn1 (centres undefined),7.89% (inactive)
7,COc1ccc(C(=O)Nc2c(Cl)cc(Cl)cc2C(=O)N2CCC(C)CC2)cc1,-7.28% (inactive)
8,Cc1nn(C)cc1C(=O)Nc1ccccc1Br,-17.2% (inactive)
9,CC(C)(O)C#Cc1ncc(C(F)(F)F)cc1Cl,-28.4% (inactive)
10,CCn1c(-c2cccnc2Cl)nc2cc(C)c(C)cc21,-16.4% (inactive)
11,CCCOn1c(-n2nc(C)cc2C)nc2ccccc2c1=O,-1.39% [at 20 µM] (inactive)
12,CCOc1ccc(NC(=S)NC(=O)/C=C/c2ccc(OC)cc2)c([N+](=O)[O-])c1,-14.6% (inactive)
13,CC1=CC=CN2C1=NC(=O)CC2(C)C(=O)N(CC(=O)NC1CCCC1)c1ccccc1C (centres undefined),-22.6% (inactive)
14,COc1cc([C@H](Cc2ccccc2)NC(C)=O)oc(=O)c1,-28.7% (inactive)
15,Cc1nnc(SCC(=O)NC2CCCC2)s1,-7.06% [at 20 µM] (inactive)
16,Cc1cc2nc(-c3ccc(NC(=O)c4cccnc4)cc3)oc2cc1C,-16% (inactive)
17,O=C(Nc1ccccc1-c1nnn(CC(=O)N2CCCc3ccccc32)n1)c1cccc(Cl)c1,-12.2% [at 20 µM] (inactive)
18,O=C1CCCc2nn(-c3ccccc3)nc21,-13.3% [at 20 µM] (inactive)
19,O=C(/C=C/c1ccccc1)Nc1nnc(SCC(=O)c2ccc3ccccc3c2)s1,-20.8% (inactive)
